# Bioassay records (PubChem BioAssay)
# Only some compounds are listed: those with a hit (about 3.8% of all), similar ones and a draw of the others.
# HSF1 activator: increases HSF-1 driven luciferase reporter signal; 1.7% of 300,000 active; NIH3T3-HGL HSF-1 luciferase reporter, MG132, 8 h; 100% = twice DMSO control signal; activation, % at 9 µM;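 active = mean replicate activation of at least 50% with a set share of replicates each reaching 50%; inconclusive = only one of those two conditions met; inactive = mean below 50% and too few replicates reaching it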;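 also: 0% = median of the neutral control wells and 100% = twice that signal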
# Wnt bcat act: activators of Wnt/beta-catenin signaling; activation, % at 9.35 µM; AID 743398; 1.2% of 300,000 active; Wnt/beta-catenin reporter cell assay, activator, plate reader; in the data active = activation above about 30%, passing the limit was not always enough; inconclusive = no clear call, values can overlap the other calls;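 also: 0% = neutral control wells and 100% = positive control wells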
# HSF1 inh: HSF1 inhibition. NIH3T3-HGL HSE-luciferase, MG132-induced, luminescence 8 h; hits give low values. activity change, negative = inhibition, % at 7.5 µM (by protocol). 0.77% of 300,000 active;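 active = more than half of replicate wells show activity change below -50%, luminescence cut by over half; inconclusive = some wells, but at most half, below -50%; inactive = no replicate well below -50%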;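 also: luciferase reports HSF-1 transcriptional activity via heat shock element; 0% = median of DMSO wells and -100% = zero luminescence signal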
# esBAF inh: blocks esBAF chromatin remodeling in mouse ES cells; Bmi1-luciferase knock-in reporter, 24 h; 100% = twice the neutral-well signal; reporter increase, % at 12.5 µM; 2% of 350,000 active; in the data active = activation above about 40%; inconclusive = no clear call, values can overlap the other calls;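 also: 0% = median of the plate's neutral control wells and 100% = double that signal; a rise in the Bmi1 reporter signal indicates esBAF inhibition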
# MITF TRPM1 HTS: increases MITF-driven TRPM1 promoter luciferase signal; SK-MEL-5 TRPM1-promoter luciferase, 24 h; % of positive control, neutral wells = 0; activation, % at 12.5 µM; 0.75% of 300,000 active;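 active = mean activation of at least 80% with every replicate also reaching 80%; inconclusive = mean reaches 80% but some replicate falls short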;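 also: 0% = neutral control wells and 100% = parthenolide positive control wells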
# The depositor's hits bear a star; ? = inconclusive; / = not tested or not shown.
SMILES,HSF1 activator,Wnt bcat act,HSF1 inh,esBAF inh,MITF TRPM1 HTS
CC(C)CC(=O)N/C(N)=N/c1nc2ccccc2o1,15.1,53.2*,17.6,74.9*,85.5*
Nc1cc(-c2ccc(Cl)cc2)nn1S(=O)(=O)c1ccc(Cl)cc1,16.2,-1.1,8.7,-9.2,0.2
C[C@@H]1CN([C@H](C)CO)C(=O)c2cccc(NC(=O)NC3CCCCC3)c2O[C@@H]1CN(C)C(=O)Nc1ccc2c(c1)OCO2,/,/,/,4.4,/
CCS(=O)(=O)Nc1ccc2[nH]c(=O)[nH]c2c1,78.1*,-0.2,28.0,/,0.5
COc1ccc(NC(=O)N2CCc3ccccc32)cc1,65.0*,/,25.4,-25.2,11.4
COc1ccc(O)c(/C=N/N2CCCCC2)c1,40.2,32.7*,5.8,6.4,29.7
O=C(Nc1cccc(Cl)c1)N[C@H]1CC[C@H](CCNC(=O)C2CC2)O[C@@H]1CO,/,/,/,-3.4,/
CC(/C=N/NC(=O)c1ccccc1F)=C\c1ccccc1,32.7,5.4,18.4,19.9,99.3*
O=C(Nc1ccccc1)C1=C[C@@H](c2ccc(Br)cc2)C[C@@H](OCCCCO)O1,23.3,23.1,4.8,57.4*,72.2
CCCNC(=O)C[C@H]1CC[C@@H]2[C@H](COc3ccc(NC(=O)c4cccs4)cc3C(=O)N2C)O1,/,/,/,0.7,/
Cc1ccc2nc(N/N=C/c3ccccc3F)nc(-c3ccccc3)c2c1,-11.8,1.9,-1.9,/,14.5
COc1ccccc1NC(=O)Nc1nc(CC(=O)Nc2ccc(N(C)C)cc2)cs1,1.8,5.0,3.7,50.9*,14.6
CCCNC(=O)C[C@H]1CC[C@@H]2[C@@H](COc3ccc(NC(=O)c4ccc(Cl)cc4)cc3C(=O)N2C)O1,/,/,/,5.2,/
Cc1ccc(NC(=O)c2ccc(Cl)cc2Cl)cc1O,6.5,47.8*,6.1,/,54.8
C[C@H](CO)N1C[C@H](C)[C@H](CN(C)C(=O)Nc2ccccc2)OCCCC[C@H](C)Oc2ccc(NS(C)(=O)=O)cc2C1=O,/,/,/,3.6,/
O=C(CSc1nnc([C@@H]2CCCN2)o1)c1ccc(Cl)cc1,-9.6,37.4*,-1.7,13.9,25.4
COc1ccccc1-c1cnc2c(c1)C(=O)N([C@@H](C)CO)C[C@H](C)[C@H](CN(C)Cc1ccc(F)cc1)O2,/,/,/,-3.3,/
O=C(Cc1ccccc1)N1C[C@@H]2[C@H](c3ccccc31)[C@@H](CO)N2C(=O)C1CCCC1,/,/,/,-2.0,/
CCOC(=O)c1c(C)[nH]c(C(C)=NNC(=O)c2cccs2)c1C,/,60.7*,/,76.8*,/
CC(C)c1cn(CC[C@H]2CC[C@H](NC(=O)C3CCCC3)[C@@H](CO)O2)nn1,/,/,/,-11.0,/
C[C@H](NC(=O)C[C@H]1CC[C@@H](NC(=O)Nc2ccc3c(c2)OCO3)[C@H](CO)O1)c1ccccc1,/,/,/,-1.1,/
COc1cccc(-c2noc(CCC(=O)N3CCN(c4cc(C)ccc4C)CC3)n2)c1,/,-1.0,/,1.6,-0.2
COCCNc1oc(/C=C/c2ccccc2)nc1C#N,36.5,45.6*,18.7,/,102.8*
c1ccc(CSc2snnc2-c2ccccc2)cc1,41.5,/,20.8,?,/
CC(=O)Nc1cccc(NC(=O)Cc2cccs2)c1,2.7,-0.7,1.3,0.1,1.6
SMILES,HSF1 activator,Wnt bcat act,HSF1 inh,esBAF inh,MITF TRPM1 HTS
C/C(=C\C(=O)c1ccc(C)cc1)Nc1cccc(O)c1,10.5,/,9.9,72.4*,65.5
CCN(CC)c1ccc(/C=N/NC(=O)c2ccc3c(c2)OCCO3)cc1,-59.1,7.1,-52.5*,/,2.6
COc1ccc2cc3cc(C(=O)N4CC(C)CC(C)C4)oc3nc2c1 (stereo not given),-13.1,/,-11.0,57.6*,54.6
COCCc1nc2ccc(C(=O)N3CCCCC3COC)cc2o1 (stereo not given),7.4,2.1,-2.0,12.9,7.8
COc1ccc(/C=C/C(=O)Nc2ccccc2C(=O)O)cc1OC,-59.0,7.0,-55.8*,-54.8,5.6
COc1cc(C=O)ccc1OCCOCCOc1cc(C)ccc1Cl,12.9,/,7.8,/,0.5
COc1ccc(NC(=O)COc2ccccc2Cc2ccccc2)cc1S(N)(=O)=O,81.1*,-4.6,42.1,/,-10.5
COc1ccc(-c2nnc(-c3ccc(F)cc3)o2)cc1,46.0,35.6*,25.9,13.4,77.5
CN1CCC[C@H]1CCNc1ccc2c(=O)c3ccccc3n(C)c2c1,/,17.0,/,63.5*,57.5
COc1ccc(/C(N)=N/OC(=O)c2ccc([N+](=O)[O-])c(C)c2)cc1OC,-4.7,4.0,0.9,13.3,42.6
CC(C)NC(=O)Nc1cccc2c1O[C@@H](CN(C)Cc1ccc(Oc3ccccc3)cc1)[C@@H](C)CN([C@@H](C)CO)C2=O,/,/,/,-2.9,/
COc1ccc(NC(=O)N(C)C[C@H]2Oc3ccc(NS(=O)(=O)c4ccc(C)cc4)cc3C(=O)N([C@H](C)CO)C[C@H]2C)cc1,/,/,/,0.9,/
O=C1CCC(=O)N1c1ccc(CSc2nc3ccccc3[nH]2)cc1,28.3,/,12.1,41.8*,/
O=C(NC1CCCCC1)C1CCN(c2nccs2)CC1,-68.8,-0.5,-57.9*,-4.1,11.9
COc1ccc(-c2nn(-c3ccccc3)cc2CO)cc1,23.7,11.6,10.3,17.4,50.9
O=C(Nc1cccc([N+](=O)[O-])c1)c1cc2ccccc2cc1O,1.2,-13.7,2.4,/,-53.6
CCOC(=O)/C=C/c1ccc2oc3ccccc3c(=O)c2c1,11.1,22.7,14.1,48.6*,97.2*
O=C(N/N=C/c1ccco1)c1cccc(S(=O)(=O)Nc2ccccc2Cl)c1,-8.0,-1.9,-8.5,/,14.4
Cc1nc(CNS(=O)(=O)c2ccc(Br)cc2)cs1,-17.7,-0.1,-5.7,-12.3,1.4
NC(CSCc1cccc(Br)c1)C(=O)O (stereo not given),78.6*,-1.0,39.2,/,-3.0
Brc1ccc(-c2csc(/N=C/N3CCOCC3)n2)cc1,/,/,/,51.2*,34.8
O=C(Nc1ccccc1Cl)c1ccc2nccnc2c1,30.0,14.4,7.2,15.7,103.4*
CCCCCc1cc(=O)c2ccccc2o1,/,1.3,/,50.2*,36.2
Cc1cc(-c2ccc(F)cc2)nc2cc(C(N)=O)nn12,8.8,/,-4.3,/,-4.1
O=C(Nc1cc(F)ccc1F)N[C@@H]1C=C[C@H](CC(=O)N2CCc3ccccc3C2)O[C@@H]1CO,/,/,/,5.1,/
Clc1ccccc1Nc1nc(-c2ccncc2)nc2ccccc12,-17.4,-1.8,-6.7,-4.2,18.4
COc1cc(CNc2ccc(N3CCN(C(C)=O)CC3)cc2)ccc1OCc1ccccc1,15.6,40.0*,16.6,/,-6.6
Cc1ccc(S(=O)(=O)N[C@H]2C=C[C@@H](CC(=O)N3CCc4ccccc4C3)O[C@@H]2CO)cc1,/,/,/,-0.7,/
Cc1cc(NCc2ccccc2)n2ncc(-c3ccccc3)c2n1,79.5*,28.0,39.8,20.5,104.5*
